Test results taken from PubChem BioAssay (NCATS).
“And” between values parts separate entries of the source, which are not always exact repeats. Identical values can stand only once. Results filed as inconclusive are left out. The source made the active and inactive calls. Unless noted, calls follow the shape of the dose curve; as a rule, active = well fitted curve in the direction sought with a large enough effect; inconclusive = small, poorly fitted or top-dose-only effect, or another doubt; inactive = no such curve, though single readings can be large; an effect the other way counts as inactive or inconclusive.

Assays:
[1] = Cell Viability - HepG2 (AID 433; calls by dose curve;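 also: potency is read from the fitted curve at half-maximal effect; potency for ATP loss meaning cytotoxicity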); settings: qHTS
Summary of the method: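 Read-out is luciferase-based quantitation of cellular ATP as a measure of viable HepG2 cells after 40 h treatment at 37 °C. Signal decrease is scaled between DMSO-only and 100 uM tamoxifen controls, with AC50 fitted by the Hill equation.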

[2] = Cell Viability - MRC5 (AID 434; calls by dose curve;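 also: potency is read from the fitted curve at half-maximal effect; potency reflects cytotoxicity seen as loss of intracellular ATP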); settings: MRC5 lung fibroblast viability, qHTS
Summary of the method: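 qHTS cytotoxicity in human lung fibroblast MRC5 cells; 40 hr treatment, 37 °C; cellular ATP by luciferase luminescence; DMSO = 0%, 100 uM tamoxifen = 100% inhibition; Hill-fit AC50.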

[3] = molecular target: Mitogen-activated protein kinase 10 (Mus musculus) (UniProt Q61831); assay: JNK3 AlphaScreen Assay (AID 530; active = well fitted curve in either direction with a large enough effect, not every such curve was filed as active;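 also: kinase came from lysate of stimulated human HepG2 cells; signal reports phosphorylation of biotinylated GST-cJun 1-79 at Ser73 with 10 µM ATP; % is scaled to controls: 0 for no effect and ±100 for the full control effect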); settings: JNK3 lysate, c-Jun phosphorylation; series mostly up to 57.1 µM
Summary of the method: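 Compound titrations were preincubated 15 minutes at room temperature with substrate, antibody and pre-activated JNK3-containing HepG2 lysate. Reactions were started with 10 uM ATP and stopped with EDTA-containing bead buffer for AlphaScreen detection.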

[4] = Cell Viability - NIH 3T3 (AID 541); settings: NIH 3T3 cell viability, qHTS; activity change, negative = cytotoxicity: at 92.2 µM (top of the series);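 also: plate controls were DMSO alone for no effect and tamoxifen positive control for full effect; nearly all actives have a fitted effect of over 25% in size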
Summary of the method: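 Luminescent ATP signal (CellTiter-Glo) served as the viability read-out after NIH 3T3 cells were exposed to compounds over a concentration range for 40 hr at 37 °C. Hill-equation modelling of concentration-response data gave AC50.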

[5] = Cell Viability - HUV-EC-C (AID 542); settings: HUV-EC-C endothelial cell viability, qHTS; series mostly up to 92.2 µM; also: % is scaled to controls: 0 for no effect and ±100 for the full control effect; nearly all actives have a fitted effect of over 35% in size
Summary of the method: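 qHTS cytotoxicity: HUV-EC-C, 1000 cells/well, 5 hr settle, compound 40 hr 37 °C, CellTiter-Glo, luminescence. AC50 via Hill equation.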

[6] = Cell Viability - SH-SY5Y (AID 544); settings: SH-SY5Y neuroblastoma cell viability; viability change, negative = cytotoxic: at 92.2 µM (top of the series); also: nearly all actives have a fitted effect of over 55% in size
Summary of the method: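 Luminescent ATP read-out (CellTiter-Glo) measures loss of viable SH-SY5Y neuroblastoma cells after 40 hr compound exposure at 37 °C. AC50 values derive from standard Hill modelling of qHTS concentration-response data.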

[7] = Cell Viability - Renal Proximal Tubule (AID 545); settings: renal proximal tubule cells viability; at 91.7 µM (top of the series), primary cells of rat origin unless noted; also: nearly all actives have a fitted effect of over 40% in size
Summary of the method: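 Luminescent ATP signal (CellTiter-Glo) served as the viability read-out after 40 hr compound exposure of freshly isolated rat proximal tubule cells at 37 °C. Concentration-dependent ATP loss was fitted with the Hill equation to give AC50.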

[8] = Cell Viability - Mesenchymal (AID 546); settings: mesenchymal cells viability, qHTS; series mostly up to 91.7 µM;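 also: cells exposed to compound for 40 hours before reading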
Summary of the method: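 AC50 values reflect the drop in intracellular ATP in a human kidney mesenchymal line derived from normal glomeruli. Treatment lasts 40 hr at 37 °C in complete medium, and the signal comes from CellTiter-Glo luminescence.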

[9] = Cellular Toxicity (caspase-3) Jurkat (AID 655); settings: Jurkat caspase-3 activation, luminescence, DMSO = 0%, tamoxifen = 100%; at 92.2 µM (top of the series);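 also: cells exposed to compound for 16 h at 37 °C before reading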
Summary of the method: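 5000 Jurkat cells/well; compound 16 hr, 37 °C; Caspase-Glo 3/7 added, 20 min RT; luminescence read. Norm: DMSO = 0%, tamoxifen 100 uM = 100%. AC50, Hill model.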

[10] = Cellular Toxicity (caspase-3) HUV-EC-C (AID 656); settings: HUV-EC-C cells, caspase-3 activation (apoptosis), vehicle = 0, 100 µM tamoxifen = 100%; series mostly up to 92.2 µM
Summary of the method: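 qHTS; HUV-EC-C, 1000 cells/well; 5 hr settle, 16 hr cmpd, 37°C; Caspase-Glo 3/7, 20 min RT; luminescence. Norm: DMSO = 0%, tamoxifen 100 uM = 100%. Hill-fit AC50.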

[11] = Cellular Toxicity (caspase-3) SHSY5Y (AID 657); settings: SH-SY5Y caspase-3 activation, DMSO zero, 10 µM staurosporine = 100%; series mostly up to 91.7 µM;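 also: cells exposed to compound for 16 hours at 37 °C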
Summary of the method: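 qHTS, SH-SY5Y, 1500 cells/well, 5 h pre-incubation 37 °C; compound 16 h 37 °C; Caspase-Glo 3/7 1 h RT; luminescence. Norm.: DMSO = 0, 10 uM staurosporine = 100%. Hill fit → AC50.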

[12] = Cellular Toxicity (caspase-3) BJ (AID 658); settings: BJ fibroblasts, luminescence, normalized: DMSO 0%, staurosporine 100%; series mostly up to 91.7 µM
Summary of the method: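 Readout: Caspase-Glo 3/7 luminescence increase in BJ cells after 16 hr treatment at 37 °C. Staurosporine and tamoxifen served as positive controls; AC50 values came from Hill modelling of data normalized to DMSO and 10 uM staurosporine.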

[13] = Cellular Toxicity (caspase-3) MRC-5 (AID 659); settings: MRC-5 cells, luminescence, normalized: DMSO 0%, 10 µM staurosporine 100%; series mostly up to 91.7 µM
Summary of the method: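 Concentration-dependent caspase 3/7 activation is measured in human normal lung fibroblasts (MRC-5) following 16-hour treatment. AC50 values come from standard Hill-equation modeling of luminescence normalized to DMSO and 10 uM staurosporine.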

[14] = Cellular Toxicity (caspase-3) SK-N-SH (AID 661); settings: SK-N-SH caspase-3 activation, qHTS, DMSO as zero, staurosporine as full; series mostly up to 91.7 µM
Summary of the method: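 Human neuroblastoma SK-N-SH, 1500 cells/well, 5 hr pre-incubation, then compound 16 hr, 37 °C. Caspase-Glo 3/7 reagent, 1 hr RT, luminescence. Norm. to DMSO/10 uM staurosporine; Hill-fit AC50.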

[15] = Cellular Toxicity (caspase-3) H-4-II-E (AID 663); settings: H-4-II-E rat hepatoma, scaled: DMSO 0%, 100 µM tamoxifen 100%; series mostly up to 92.2 µM;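 also: cells exposed to compound for 16 hr before readout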
Summary of the method: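 Apoptosis induction is scored as increased luminescence from caspase 3/7 substrate cleavage in rat hepatoma H-4-II-E cells exposed to compound for 16 hr. Activity is scaled between DMSO and 100 uM tamoxifen.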

[16] = Cellular Toxicity (caspase-3) N2a (AID 665); settings: N2a cells, luminescence, normalized: DMSO 0%, 10 µM staurosporine 100%; at 92.2 µM (top of the series);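 also: compound exposure lasted 16 h at 37 °C before readout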
Summary of the method: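 N2a cells, 1500/well, 5 h settle at 37 °C; cpd 16 h, 37 °C; Caspase-Glo 3/7, 1 h RT; luminescence. Norm: DMSO = 0, 10 uM staurosporine = 100%. AC50, Hill fit.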

[17] = molecular target: Cytochrome P450 3A4 (Homo sapiens) (UniProt P08684); assay: qHTS Assay for Inhibitors and Substrates of Cytochrome P450 3A4 (AID 884); settings: recombinant CYP3A4, Luciferin-PPXE luminescence; series mostly up to 57.1 µM; also: % is scaled to controls: 0 for no effect and ±100 for the full control effect; nearly all actives have a fitted effect of over 50% in size
Summary of the method: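 20 nM human CYP3A4 with 25 uM Luciferin-PPXE (at KM) in 200 mM KPO4, preincubated 10 min with compound; NADPH regeneration started a 60 min RT reaction. Luciferin detected by luminescence, normalized to 57 uM ketoconazole as full inhibition.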

[18] = qHTS Assay for Identification of Small Molecule Inducers of Hypoxia Response (AID 2120; active = well fitted curve in the direction sought with a large enough effect in the signal ratio, with a control signal flat, not every such curve was filed as active; the % refers to the signal ratio; also: 0% is about no effect); settings: hypoxia response reporter cells, beta-lactamase ratio readout; series mostly up to 104 µM
Summary of the method: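 ME-180 HRE-bla cells plated in Opti-MEM/0.5% dialyzed FBS, rested 4-5 h, then dosed with compound titrations by pin tool. After 17 h at 37 degrees C, CCF4 dye loaded 2.5 h at RT; 460/530 nm ratio gave %Activity and AC50.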

[19] = qHTS assay for small molecule agonists of the antioxidant response element (ARE) signaling pathway measured by Nrf2-dependant transcriptional activity - cell viability counter screen (AID 720653; active = well fitted curve in the direction sought with a large enough effect in the repeat runs; an effect the other way counts as inactive or inconclusive; also: % is scaled to controls: 0 for no effect and ±100 for the full control effect); settings: ARE-bla HepG2 viability, CellTiter-Glo ATP luminescence, 16 h; stronger effect = lower value
Summary of the method: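 Cytotoxicity counter screen: intracellular ATP quantified by CellTiter-Glo luminescence in the same ARE-bla HepG2 plates, after 16 h compound exposure and a 2 h beta-lactamase substrate step.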

[20] = qHTS assay for cell viability of HEK293 cells (AID 743288); settings: ATP luminescence (CellTiter-Glo), 18 h; max response: stronger effect = lower value; also: % is scaled to controls: 0 for no effect and ±100 for the full control effect; nearly all actives have a fitted effect of over 50% in size
Summary of the method: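 HEK293 parental, 2,000 cells/well; ≥5 h pre-incubation 37 C; pintool compound addition; 18 h, 37 C; CellTiter-Glo 30 min RT; luminescence read.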

Sequence of Cytochrome P450 3A4 (Homo sapiens) (P08684 whole entry, looked up): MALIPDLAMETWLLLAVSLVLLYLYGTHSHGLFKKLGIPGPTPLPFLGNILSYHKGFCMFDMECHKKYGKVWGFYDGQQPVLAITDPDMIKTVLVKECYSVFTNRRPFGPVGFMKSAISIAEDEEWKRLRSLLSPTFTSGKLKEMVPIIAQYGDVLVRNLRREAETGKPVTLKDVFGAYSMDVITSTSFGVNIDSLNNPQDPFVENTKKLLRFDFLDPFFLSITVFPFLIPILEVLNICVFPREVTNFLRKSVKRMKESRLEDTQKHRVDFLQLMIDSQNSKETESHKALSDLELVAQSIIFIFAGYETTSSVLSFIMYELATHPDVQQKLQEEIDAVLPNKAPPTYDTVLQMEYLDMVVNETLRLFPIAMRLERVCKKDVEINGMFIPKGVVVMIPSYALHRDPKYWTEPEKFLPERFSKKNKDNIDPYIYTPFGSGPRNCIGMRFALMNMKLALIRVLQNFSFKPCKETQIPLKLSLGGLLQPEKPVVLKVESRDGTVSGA

BrCCBr
inactive: Potency [1] > 92 µM | Potency [2] > 92 µM | outcome [3] | activity change, negative = cytotoxicity [4] -25.3% | Potency [5] | Potency [6] | activity change, negative = cytotoxicity [7] -6.16% | outcome [8] | caspase-3 activation [9] -0.244% | outcome [10] | outcome [11] | outcome [12] | outcome [13] | outcome [14] | outcome [15] | caspase-3 activation [16] -3.9% | Potency [17] | outcome [18] | max response [19] 2.36% and -0.33% | max response [20] 2.15% and 1.92%

O=[N+]([O-])c1cccc2ccccc12
inactive: Potency [1] > 92 µM | Potency [2] > 92 µM | outcome [3] | activity change, negative = cytotoxicity [4] 3.57% | Potency [5] | Potency [6] | activity change, negative = cytotoxicity [7] -0.153% | outcome [8] | caspase-3 activation [9] -1.75% | outcome [10] | outcome [11] | outcome [12] | outcome [13] | outcome [14] | outcome [15] | caspase-3 activation [16] -0.0738% | Potency [17] | outcome [18] | max response [19] 8.97% and -15.3% | max response [20] -12% and 2.53%

CC(C)(OO)c1ccccc1
inactive: Potency [1] > 92 µM | Potency [2] > 92 µM | outcome [3] | Potency [5] | activity change, negative = cytotoxicity [7] -8.61% | outcome [8] | caspase-3 activation [9] -2.32% | outcome [10] | outcome [11] | outcome [12] | outcome [13] | outcome [14] | outcome [15] | caspase-3 activation [16] -2.62% | Potency [17] | outcome [18] | max response [19] -8.73% and -2.9% | max response [20] -6.54% and -1.29%
active: activity change, negative = cytotoxicity [4] -123% | viability change, negative = cytotoxic [6] -82.7%

CCOP(=S)(OCC)SCSC(C)(C)C
inactive: Potency [1] > 92 µM | Potency [2] > 92 µM | outcome [3] | activity change, negative = cytotoxicity [4] 1.25% | Potency [5] | Potency [6] | activity change, negative = cytotoxicity [7] 1.14% | outcome [8] | caspase-3 activation [9] -0.764% | outcome [10] | outcome [11] | outcome [12] | outcome [13] | outcome [14] | outcome [15] | caspase-3 activation [16] -3.31% | Potency [17] | outcome [18] | max response [19] -1.33% and 1.99% | max response [20] -9.58% and -1.13%

C=C(Cl)Cl
inactive: Potency [1] > 92 µM | Potency [2] > 92 µM | activity change, negative = cytotoxicity [4] 0.633% | Potency [5] | Potency [6] | activity change, negative = cytotoxicity [7] -2.22% | outcome [8] | caspase-3 activation [9] 0.59% | outcome [10] | outcome [11] | outcome [12] | outcome [13] | outcome [14] | outcome [15] | caspase-3 activation [16] 1.75% | Potency [17] | outcome [18] | max response [19] -2.66% | max response [20] -0.763%
